Source: PubChem BioAssay (NCI)
This is part of a sample that, as a whole, favours compounds with a hit. Of some 83,000 tested, about 20% had one in any assay.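 Cell lines were cultured in 96-well plates, exposed to a single compound concentration, and assessed for percent growth 48 hours later.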 Calls of active or inactive are those of the source. The calls were made as follows: active = growth percent below 10; inactive = the rest.

Assays:
Experiment in all cases: NCI-60 one-dose screen, 48 h (100 = growth as untreated, 0 = no growth, -100 = all killed)
Conditions in all cases: 10 µM unless noted
[1] = tested on: NCI-H23 lung
[2] = tested on: NCI-H226 lung
[3] = tested on: NCI-H322M lung
[4] = tested on: HOP-62 NSCLC
[5] = tested on: NCI-H460 lung
[6] = tested on: HOP-92 NSCLC
[7] = tested on: NCI-H522 lung
[8] = tested on: A549/ATCC NSCLC
[9] = tested on: 786-0 renal
[10] = tested on: COLO 205 colon

Measured: growth

CCCOc1ccc(-c2nc(-c3ccc(N)cc3)cs2)cc1
inactive: [1] 96.8% | [2] 111% | [3] 103% | [4] 107% | [5] 98% | [6] 94.4% | [7] 89.3% | [8] 93.5% | [9] 87.1% | [10] 143%

Cc1ccc(-c2cc(-c3ccc(C)cc3)nc(N3CCN(CCNc4ccnc5cc(Cl)ccc45)CC3)n2)cc1
inactive: [1] 41.7% | [2] 18% | [3] 55.7% | [4] 41.6% | [7] 59.6% | [8] 59.1% | [10] 10.9%
active: [5] 6.78% | [6] -12.7% | [9] -38.8%

O=C(Nc1cc(-c2cccnc2)nc(NCCCN2CCOCC2)n1)c1cc(Br)cc(C(F)(F)F)c1
active: [10] 1.11%
inactive: [1] 80.9% | [2] 73.8% | [3] 58.2% | [4] 69.4% | [5] 56% | [6] 34.6% | [7] 60.2% | [8] 67.9% | [9] 51.8%

C[C@@H]1C[C@H]2C(=O)O[C@@H](C)[C@H](NC(=O)[C@H](Cc3cc(F)cc(F)c3)NC(=O)Nc3ccc(C4CC4)cc3F)C(=O)N3CCC[C@H]3C(=O)N3CCCC[C@H]3C(=O)N[C@@H](C)C(=O)N2C1
inactive: [1] 28.7% | [2] 19.8% | [3] 45.4% | [4] 27.8% | [5] 13.6% | [7] 19.4% | [8] 18.3% | [9] 20%
active: [6] 3.54% | [10] -33.2%

C=C(C)[C@@H]1CC[C@]2(C(N)=O)CC[C@]3(C)[C@H](CC[C@@H]4[C@@]5(C)C/C(=C/c6cccnc6)C(=O)C(C)(C)[C@@H]5CC[C@]43C)[C@@H]12
active: [2] 9.08% [100 µM] | [4] 3.06% [100 µM] | [5] -42.8% [100 µM] | [7] -16.8% [100 µM] | [10] -23.6% [100 µM]
inactive: [1] 18.9% [100 µM] | [3] 12.7% [100 µM] | [6] 16.8% [100 µM] | [8] 14.2% [100 µM] | [9] 18.1% [100 µM]

Cc1nn(-c2ccccc2)c(N2CCOCC2)c1-c1nc2ccc([N+](=O)[O-])cc2[nH]1
inactive: [1] 107% | [2] 111% | [3] 93.2% | [4] 128% | [5] 99.5% | [6] 117% | [7] 80.5% | [8] 94% | [9] 107% | [10] 124%

C#C[C@]1(O)CC[C@H]2[C@@H]3CC=C4c5nc(N)sc5CC[C@]4(C)[C@H]3CC[C@@]21C
inactive: [1] 78% | [2] 83.8% | [3] 79.7% | [4] 62.5% | [5] 86.9% | [6] 62.2% | [7] 56.6% | [8] 65.9% | [10] 80.5%
active: [9] -0.771%

CC(C)(C)c1cc(C(=O)Nc2ccc(C(=O)NCCN)cc2)cc(C(C)(C)C)c1
active: [5] 3.53% | [10] -77.7%
inactive: [1] 85% | [2] 84.2% | [3] 58.3% | [4] 67% | [6] 26.1% | [7] 40.3% | [8] 39.3% | [9] 32.2%

NC(=S)Cc1ccccc1
inactive: [1] 102% | [2] 96.8% | [3] 98.3% | [4] 98.1% | [5] 106% | [6] 108% | [7] 92% | [8] 99.7% | [9] 99.6% | [10] 108%

CCc1ccc(-c2ccc(COc3ccc(CC4SC(=O)NC4=O)cc3)cc2)cc1 (stereo not given)
inactive: [1] 52.2% | [2] 84.5% | [3] 89.8% | [4] 84.5% | [5] 79.3% | [6] 60.7% | [7] 45.5% | [8] 64.8% | [9] 78.1% | [10] 99.9%

CC(C)(C)c1cc(C(=O)N2CCC(C(=O)NCCN)CC2)cc(C(C)(C)C)c1
inactive: [1] 104% | [2] 81.3% | [3] 93.6% | [4] 97.5% | [5] 100% | [6] 85.1% | [7] 66% | [8] 81% | [9] 106% | [10] 98.9%
